Experiment [1] is described as follows: optical density shifts of acrAB sulA E. coli – strain DRC41, OD650, 48 h, E. coli filamentation inducer project, primary screen (AID 1152).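 Also: E. coli MC1000 strain DRC41 lacking acrAB efflux pump and sulA.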 The following applies: higher = more signal, called active from +8 up or from −8 down.
The nature of experiment [2]: probe aLefty1 binding on compound microarray – biochemical, small-molecule microarray, 635/667 nm fluorescence, primary screen (AID 1153).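 Also: score merges spot fluorescence with signal-to-noise ratio from the scanned slide images.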 The following applies: higher = more signal.
The nature of experiment [3]: plasmodial surface anion channel blockers, osmotic lysis – cell-based, P. falciparum Indochina, OD700, 1 h, primary screen (AID 1154). The following applies: P. falciparum Indochina infected RBC osmotic lysis, higher = more signal, called active from +8 up or from −8 down.
Experiment [4] in a line: plasmodial surface anion channel blockers, osmotic lysis – cell-based, P. falciparum Indochina, OD700, 2 h, primary screen (AID 1155).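 Also: lysis reports solute entry through the parasite surface anion channel PSAC.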 The following applies: P. falciparum Indochina infected erythrocytes, higher = more signal, called active from +8 up or from −8 down.
Experiment [5] can be described thus: changes in parasitized red cell lysis, either direction – P. falciparum Indochina, OD700, 3 h, PSAC antagonist project, primary screen (AID 1156). To be noted: P. falciparum-infected erythrocytes, osmotic lysis, higher = more signal, called active from +8 up or from −8 down.
Experiment [6] is described as follows: plasmodial surface anion channel blockers, osmotic lysis – cell-based, P. falciparum Indochina, OD700, 18 h, primary screen (AID 1157). To be noted: P. falciparum Indochina infected erythrocytes, osmotic lysis OD700, 18 h; higher = more signal, called active from +8 up or from −8 down.
A short description of experiment [7]: S6 kinase pathway phospho-S6 level changes – cell-based, A549, cytoblot, luminescence, serum-stimulated, primary screen (AID 1158).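 Also: serum-stimulated A549 lung adenocarcinoma cells; signal is phosphorylated S6 detected by cytoblot immunostaining with HRP secondary.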 To be noted: 5 h, higher = more signal.
Experiment [8] has as its target NADPH oxidase 2 (Homo sapiens) (UniProt P04839). Briefly: compounds shifting NOX2 Amplex Red fluorescence – cell-based, HEK293-NOX2, PMA-stimulated, NOX inhibitor project, primary screen (AID 1159). Also: test concentration not given here. To be noted: 45 min, higher = more signal, called active from +8 up or from −8 down.
The target in experiment [9] is NADPH oxidase 4 (Homo sapiens) (UniProt Q9NPH5). The experiment can be described thus: compounds shifting NOX4 Amplex Red fluorescence – cell-based, HEK293-NOX4, tetracycline-induced, NOX inhibitor project, primary screen (AID 1160). To be noted: HEK293-NOX4, Amplex Red H2O2 fluorescence, 45 min; higher = more signal, called active from +8 up or from −8 down.
Chain of NADPH oxidase 4 (Homo sapiens) (Q9NPH5 whole entry, looked up): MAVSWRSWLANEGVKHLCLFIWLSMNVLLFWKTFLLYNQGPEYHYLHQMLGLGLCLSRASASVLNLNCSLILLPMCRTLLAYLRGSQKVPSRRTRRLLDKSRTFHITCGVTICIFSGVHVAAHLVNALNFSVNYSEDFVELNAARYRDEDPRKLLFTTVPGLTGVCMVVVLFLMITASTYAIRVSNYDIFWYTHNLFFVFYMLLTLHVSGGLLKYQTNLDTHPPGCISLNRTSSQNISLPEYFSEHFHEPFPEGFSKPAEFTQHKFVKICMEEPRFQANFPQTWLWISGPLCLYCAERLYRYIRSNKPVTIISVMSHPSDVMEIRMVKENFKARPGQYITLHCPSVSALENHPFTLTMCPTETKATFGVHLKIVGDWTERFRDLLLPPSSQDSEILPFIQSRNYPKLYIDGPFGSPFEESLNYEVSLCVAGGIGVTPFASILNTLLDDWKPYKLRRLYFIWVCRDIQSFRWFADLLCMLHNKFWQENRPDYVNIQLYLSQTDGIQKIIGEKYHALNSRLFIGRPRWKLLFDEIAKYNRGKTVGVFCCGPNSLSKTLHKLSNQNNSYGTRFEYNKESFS
Experiment [10] has as its target NADPH oxidase 5 (Homo sapiens) (UniProt Q96PH1). The experiment can be described thus: compounds shifting NOX5 Amplex Red fluorescence – cell-based, HEK293-NOX5, NOX inhibitor project, primary screen (AID 1161). To be noted: HEK293-NOX5, ionomycin, 45 min, higher = more signal.
A short description of experiment [11]: compound effects on lung adenocarcinoma cell viability – A549, calcein-AM fluorescence, 48 h, basal, profiling panel (AID 1162). Also: test concentration not given here. The following applies: higher = more signal.
Experiment [12] in a line: compound effects on differentiated 3T3-L1 adipocyte viability – cell-based, 3T3-L1 adipocytes, calcein-AM fluorescence, 48 h, basal, profiling panel (AID 1163). Also: test concentration not given here. To be noted: 3T3-L1 adipocytes viability, higher = more signal.
A short description of experiment [13]: compound effects on hepatocellular carcinoma cell viability – HepG2, calcein-AM fluorescence, 48 h, basal, profiling panel (AID 1164). Also: test concentration not given here. To be noted: higher = more signal.
Experiment [14] can be described thus: compound effects on multiple myeloma cell viability – MM1S, calcein-AM fluorescence, 48 h, basal, profiling panel (AID 1165).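 Also: viability of MM1S multiple myeloma cells under basal unstimulated conditions; test concentration not given here.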 To be noted: higher = more signal.
The nature of experiment [15]: calcein-AM signal in unstimulated myeloma cells – cell-based, calcein-AM fluorescence, 48 h, PK04 Diversity Set, profiling panel (AID 1166).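 Also: cells grown under basal conditions without added stimulus; test concentration not given here.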 The following applies: RPMI8226 myeloma viability, higher = more signal.
Experiment [16] is described as follows: JC-1 mitochondrial signal, unstimulated HepG2 cells – cell-based, JC-1 fluorescence, 24 h, 100 nL compound, profiling panel (AID 1167). Also: test concentration not given here. The following applies: HepG2 mitochondrial potential, higher = more signal.
Experiment [17] is described as follows: JC-1 mitochondrial signal, unstimulated adipocytes – cell-based, JC-1 fluorescence, 3T3-L1 adipocytes, 24 h, 100 nL compound, profiling panel (AID 1168). Also: test concentration not given here. To be noted: JC-1 mitochondrial fluorescence, higher = more signal, called active from +8 up or from −8 down.
The nature of experiment [18]: JC-1 mitochondrial signal, unstimulated myeloma cells – cell-based, JC-1 fluorescence, RPMI8226, 24 h, 100 nL compound, profiling panel (AID 1169). Also: test concentration not given here. The following applies: JC-1 mitochondrial potential fluorescence, higher = more signal.
The nature of experiment [19]: JC-1 mitochondrial signal, unstimulated MM1S myeloma – cell-based, JC-1 fluorescence, 24 h, 100 nL compound, profiling panel (AID 1170). Also: test concentration not given here. To be noted: MM1S mitochondrial potential, higher = more signal.
The nature of experiment [20]: resazurin metabolic signal in A549 cells – cell-based, resazurin fluorescence, 24 h, PK04 Diversity Set, profiling panel (AID 1171). Also: test concentration not given here. The following applies: A549 viability, higher = more signal, called active from +8 up or from −8 down. Background: Resazurin is reduced to fluorescent resorufin, in cell work by metabolically active cells.

SMILES strings stand for the structures. Calls of active or inactive are those of the source.

Chain of NADPH oxidase 2 (Homo sapiens) (P04839 whole entry, looked up): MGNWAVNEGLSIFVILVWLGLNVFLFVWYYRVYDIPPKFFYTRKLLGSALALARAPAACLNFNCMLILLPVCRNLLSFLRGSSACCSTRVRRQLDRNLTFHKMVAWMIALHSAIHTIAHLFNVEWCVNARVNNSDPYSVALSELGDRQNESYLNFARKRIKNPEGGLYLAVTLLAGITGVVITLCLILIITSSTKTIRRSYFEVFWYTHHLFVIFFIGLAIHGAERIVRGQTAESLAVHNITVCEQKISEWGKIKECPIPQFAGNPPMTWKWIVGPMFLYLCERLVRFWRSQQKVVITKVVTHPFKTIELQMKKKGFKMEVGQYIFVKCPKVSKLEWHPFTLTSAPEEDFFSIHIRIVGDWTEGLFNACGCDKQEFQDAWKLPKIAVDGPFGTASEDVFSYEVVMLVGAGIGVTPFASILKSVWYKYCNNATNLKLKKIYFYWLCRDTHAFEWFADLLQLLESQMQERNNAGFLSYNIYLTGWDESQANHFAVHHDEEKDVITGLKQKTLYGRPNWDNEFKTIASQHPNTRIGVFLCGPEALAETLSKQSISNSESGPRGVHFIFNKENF
Chain of NADPH oxidase 5 (Homo sapiens) (Q96PH1 whole entry, looked up): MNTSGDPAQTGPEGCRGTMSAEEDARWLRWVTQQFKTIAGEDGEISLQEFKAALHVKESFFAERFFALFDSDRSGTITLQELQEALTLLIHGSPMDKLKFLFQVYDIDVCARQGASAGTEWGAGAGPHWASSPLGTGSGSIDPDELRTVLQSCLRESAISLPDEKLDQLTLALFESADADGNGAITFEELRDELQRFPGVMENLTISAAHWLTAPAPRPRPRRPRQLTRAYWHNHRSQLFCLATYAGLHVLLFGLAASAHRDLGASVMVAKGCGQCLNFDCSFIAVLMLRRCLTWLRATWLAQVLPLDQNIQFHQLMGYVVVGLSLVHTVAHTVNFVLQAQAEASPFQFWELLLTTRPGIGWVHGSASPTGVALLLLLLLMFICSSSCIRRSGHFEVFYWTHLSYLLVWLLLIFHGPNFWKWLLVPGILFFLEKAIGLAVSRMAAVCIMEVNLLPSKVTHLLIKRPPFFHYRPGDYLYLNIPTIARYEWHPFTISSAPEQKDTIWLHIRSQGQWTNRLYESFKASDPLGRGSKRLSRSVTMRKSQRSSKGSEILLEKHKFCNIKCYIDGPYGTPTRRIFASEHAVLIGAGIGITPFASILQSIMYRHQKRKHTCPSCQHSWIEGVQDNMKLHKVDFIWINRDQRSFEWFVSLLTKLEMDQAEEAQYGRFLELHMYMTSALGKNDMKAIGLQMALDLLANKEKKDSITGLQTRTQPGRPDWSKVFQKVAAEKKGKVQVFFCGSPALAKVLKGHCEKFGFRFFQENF

For `C#CCN([C@@H](Cc1ccccc1)C(=O)OC)[C@@H](/C=C/C1CC1)[C@H](O)Cc1ccccc1`, the z-score in experiment [1] was -0.634 (inactive); in experiment [3], 1.09 (inactive); in experiment [4], 0.443 (inactive); in experiment [5], -0.0572 (inactive); in experiment [6], -0.307 (inactive); in experiment [7], -0.169. Moreover, the z-score in experiment [8] is -0.284 (inactive); in [9] it was -0.417 (inactive); in experiment [10], -2.34; in [11], -1.03; in experiment [12], -0.347; in experiment [13], -1.38. In addition, the z-score in experiment [14] is -3.12; in experiment [15] it was -2.25; in [16] it was 0.993; in experiment [17], -0.21 (inactive); in [18] it was -1.03; in experiment [19], -1.51. Moreover, the z-score in [20] was 2.25 (inactive). In addition, in experiment [2], the composite z-score is -0.0538.
For the compound `C=CCN1C(=O)[C@]2(CCS(=O)(=O)c3ccccc3)N=C(c3ccc(OCCCO)cc3)O[C@@H]2c2ccccc21`, the z-score in experiment [1] was 0.836 (inactive); in experiment [3], 29.1 (active); in [4] it was 23.3 (active); in experiment [5], 1.29 (inactive); in experiment [6], 4.76 (inactive); in [7] it was 1.76. The z-score was -0.428 (inactive) in experiment [8]; 0.835 (inactive) in experiment [9]; 1.28 in [10]; 0.776 in experiment [11]; 0.142 in experiment [12]; 0.504 in [13]. Besides, the z-score in experiment [14] is -0.0236; in experiment [15] it was 0.716; in [16] it was 0.452; in experiment [17], 1.42 (inactive); in experiment [18], -0.156; in experiment [19], 0.615. In addition, in experiment [20], the z-score is -2.52 (inactive). The composite z-score in [2] was determined as 0.303.
As for `CCOC(=O)C[C@H]1[C@H](OC(=O)Cc2ccc3c(c2)OCO3)[C@@H](NC(=O)c2ccc3ccccc3n2)c2cc(OCCCO)ccc2N1C(=O)c1ccc2ccccc2n1`, the z-score was 3.01 (inactive) in experiment [1]; 15.8 (active) in experiment [3]; 2.25 (inactive) in experiment [4]; -1.37 (inactive) in experiment [5]; -0.0077 (inactive) in [6]; 1.3 in experiment [7]. The z-score is 0.11 (inactive) in experiment [8]; 0.204 (inactive) in experiment [9]; -2.65 in [10]; 5.35 in experiment [11]; 1.03 in experiment [12]; 1.83 in experiment [13]. Besides, the z-score was -1.01 in experiment [14]; 0.121 in experiment [15]; 2.81 in experiment [16]; 0.413 (inactive) in experiment [17]; 0.362 in experiment [18]; 0.981 in [19]. Further, in experiment [20], the z-score was -0.387 (inactive). The compound further returned a composite z-score in experiment [2] of 0.103.
For `COc1ccc([Si](C)(C)[C@@H]2[C@@H](CC(=O)N3CCC[C@H]3CO)O[C@]3(C(=O)N(Cc4cccc(N5C(=O)COc6ccccc65)c4)c4ccccc43)[C@H]2C)cc1`, the z-score in experiment [1] is -0.194 (inactive); in experiment [3], 3.76 (inactive); in [4], 1.41 (inactive); in experiment [5] it was -1.47 (inactive); in experiment [6] it was 0.646 (inactive); in [7], 0.324. The z-score in experiment [8] was 2.66 (inactive); in experiment [9], 1.74 (inactive); in [10], 4.12; in experiment [11] it was -0.97; in experiment [12], 0.441; in [13], -4.31. Besides, the z-score in experiment [14] was -2.96; in experiment [15] it was -3.83; in experiment [16], -1.81; in experiment [17], -1.01 (inactive); in experiment [18] it was -0.975; in [19], -2. In experiment [20], the z-score is -2.13 (inactive). For the same compound, the composite z-score in [2] came to 0.0005.

Values taken from PubChem BioAssay.
